# Measurements published in article PMC7862700, “An all-to-all approach to the identification of sequence-specific readers for epigenetic DNA modifications on cytosine”.
# Columns and labels:
# Assay in all cases: DAPPL (digital affinity profiling via proximity ligation, sequencing); 10 mM Tris-HCl pH 7.5, 50 mM NaCl, 1 mM DTT, 4% glycerol, room temperature, 30 min; GST-TFs on glutathione beads, 16-mer random dsDNA library, 0.1% formaldehyde crosslink after washing; high values mean tight binding
# FEV = biological target: T1, FEV (Homo sapiens, UniProt Q99581 1-238); settings: protein: recombinant; tags: N-terminal GST; dsDNA, one strand shown
# T1 sequence: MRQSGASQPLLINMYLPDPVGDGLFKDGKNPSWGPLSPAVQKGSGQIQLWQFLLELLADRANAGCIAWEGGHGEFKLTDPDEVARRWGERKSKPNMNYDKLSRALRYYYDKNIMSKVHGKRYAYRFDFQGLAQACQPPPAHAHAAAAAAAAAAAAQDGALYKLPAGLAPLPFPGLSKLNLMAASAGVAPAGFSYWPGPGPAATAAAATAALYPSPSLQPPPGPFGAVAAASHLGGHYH
# In short: (§1)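 Each value of binding signal is a hexamer's read frequency for a factor divided by the same hexamer's frequency in the tag-only sample. Barcoded, bead-captured GST fusions of human transcription factors made in yeast were pooled with that sample and incubated with 200 nmole of a random double-stranded 16-mer DNA library in Tris/NaCl/DTT/glycerol buffer at room temperature for 30 min. Washing, 0.1% formaldehyde crosslinking, proximity ligation, PCR and Illumina NextSeq500 sequencing followed.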
# ETV5 = ETV5 (Homo sapiens, UniProt P41161 1-510); settings: protein: recombinant; tags: N-terminal GST; dsDNA, one strand shown
# ETV5, sequence (P41161 whole entry): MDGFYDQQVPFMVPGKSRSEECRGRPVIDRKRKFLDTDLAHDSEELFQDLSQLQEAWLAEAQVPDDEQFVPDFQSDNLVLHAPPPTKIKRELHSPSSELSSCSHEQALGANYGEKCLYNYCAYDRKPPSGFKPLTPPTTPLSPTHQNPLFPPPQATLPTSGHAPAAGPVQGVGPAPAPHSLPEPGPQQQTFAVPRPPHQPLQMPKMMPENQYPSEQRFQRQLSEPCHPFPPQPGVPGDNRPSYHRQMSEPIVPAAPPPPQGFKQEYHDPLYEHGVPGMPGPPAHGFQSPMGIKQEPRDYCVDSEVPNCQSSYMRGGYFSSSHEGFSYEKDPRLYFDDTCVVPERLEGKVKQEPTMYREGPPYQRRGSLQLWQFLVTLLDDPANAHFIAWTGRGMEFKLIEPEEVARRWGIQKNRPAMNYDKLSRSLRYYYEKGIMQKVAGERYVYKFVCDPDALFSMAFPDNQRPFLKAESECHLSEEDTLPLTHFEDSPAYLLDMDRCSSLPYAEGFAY
# In short: as §1
# HSF1 = HSF1 (Homo sapiens, UniProt Q00613 1-529); settings: protein: recombinant; tags: N-terminal GST; chain copies: 3; dsDNA, one strand shown
# HSF1, sequence (Q00613 whole entry): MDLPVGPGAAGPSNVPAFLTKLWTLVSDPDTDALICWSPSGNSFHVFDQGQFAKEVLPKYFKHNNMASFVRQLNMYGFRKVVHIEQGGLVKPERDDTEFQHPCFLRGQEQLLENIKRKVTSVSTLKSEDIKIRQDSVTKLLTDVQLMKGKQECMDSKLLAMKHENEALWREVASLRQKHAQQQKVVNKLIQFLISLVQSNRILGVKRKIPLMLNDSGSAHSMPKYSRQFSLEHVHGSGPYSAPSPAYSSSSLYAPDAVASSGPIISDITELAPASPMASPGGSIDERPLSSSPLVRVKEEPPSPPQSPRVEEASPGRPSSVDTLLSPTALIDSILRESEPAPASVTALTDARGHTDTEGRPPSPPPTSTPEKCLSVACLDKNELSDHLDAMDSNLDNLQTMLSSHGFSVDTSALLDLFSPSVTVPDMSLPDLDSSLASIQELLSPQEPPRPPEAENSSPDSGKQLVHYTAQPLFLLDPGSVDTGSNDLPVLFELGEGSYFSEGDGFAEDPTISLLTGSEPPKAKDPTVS
# In short: as §1
# SPIC = biological target: T2, SPIC (Homo sapiens, UniProt Q8N5J4 1-248); settings: protein: recombinant; tags: N-terminal GST; dsDNA, one strand shown
# T2 sequence: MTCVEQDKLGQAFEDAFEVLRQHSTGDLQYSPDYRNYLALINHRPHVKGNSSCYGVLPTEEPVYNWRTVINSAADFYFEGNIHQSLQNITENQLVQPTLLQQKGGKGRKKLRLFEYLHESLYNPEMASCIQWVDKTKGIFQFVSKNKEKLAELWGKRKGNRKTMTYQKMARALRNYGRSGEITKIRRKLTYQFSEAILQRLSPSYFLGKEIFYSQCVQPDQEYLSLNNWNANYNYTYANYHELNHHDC
# In short: as §1
# ELF4 = ELF4 (Homo sapiens, UniProt Q99607 1-663); settings: protein: recombinant; tags: N-terminal GST; dsDNA, one strand shown
# ELF4, sequence (Q99607 whole entry): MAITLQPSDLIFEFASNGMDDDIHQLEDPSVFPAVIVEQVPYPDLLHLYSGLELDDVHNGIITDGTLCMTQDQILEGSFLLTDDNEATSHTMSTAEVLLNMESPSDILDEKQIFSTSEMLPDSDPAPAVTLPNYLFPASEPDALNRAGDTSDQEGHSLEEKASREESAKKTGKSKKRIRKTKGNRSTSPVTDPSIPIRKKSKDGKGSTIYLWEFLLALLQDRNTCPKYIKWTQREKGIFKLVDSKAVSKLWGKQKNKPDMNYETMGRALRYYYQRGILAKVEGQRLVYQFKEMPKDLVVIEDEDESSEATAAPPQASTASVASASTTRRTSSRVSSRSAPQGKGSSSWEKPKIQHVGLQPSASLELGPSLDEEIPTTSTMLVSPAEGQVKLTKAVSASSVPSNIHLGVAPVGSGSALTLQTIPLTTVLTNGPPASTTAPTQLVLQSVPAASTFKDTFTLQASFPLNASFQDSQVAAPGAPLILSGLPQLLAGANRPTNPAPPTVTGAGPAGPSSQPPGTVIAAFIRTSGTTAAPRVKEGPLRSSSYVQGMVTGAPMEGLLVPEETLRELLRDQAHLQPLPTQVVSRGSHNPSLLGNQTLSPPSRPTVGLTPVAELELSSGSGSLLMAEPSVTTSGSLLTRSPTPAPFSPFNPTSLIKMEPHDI
# In short: as §1
# ELK4 = biological target: T3, ELK4 (Homo sapiens, UniProt P28324-2 1-405); settings: protein: recombinant; tags: N-terminal GST; dsDNA, one strand shown
# T3 sequence: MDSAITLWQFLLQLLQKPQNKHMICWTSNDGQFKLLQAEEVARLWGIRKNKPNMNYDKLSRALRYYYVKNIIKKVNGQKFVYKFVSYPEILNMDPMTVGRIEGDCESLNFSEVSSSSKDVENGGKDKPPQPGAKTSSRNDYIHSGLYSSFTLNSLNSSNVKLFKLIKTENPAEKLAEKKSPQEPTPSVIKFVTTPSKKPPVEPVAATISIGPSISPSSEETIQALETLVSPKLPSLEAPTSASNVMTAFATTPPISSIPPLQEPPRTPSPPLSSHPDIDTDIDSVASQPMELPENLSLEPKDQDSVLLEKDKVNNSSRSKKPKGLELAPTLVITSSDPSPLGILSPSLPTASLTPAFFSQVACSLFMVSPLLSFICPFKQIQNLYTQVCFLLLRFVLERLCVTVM
# In short: as §1
# ETV2 = biological target: T4, ETV2 (Homo sapiens, UniProt O00321 1-342); settings: protein: recombinant; tags: N-terminal GST; dsDNA, one strand shown
# T4 sequence: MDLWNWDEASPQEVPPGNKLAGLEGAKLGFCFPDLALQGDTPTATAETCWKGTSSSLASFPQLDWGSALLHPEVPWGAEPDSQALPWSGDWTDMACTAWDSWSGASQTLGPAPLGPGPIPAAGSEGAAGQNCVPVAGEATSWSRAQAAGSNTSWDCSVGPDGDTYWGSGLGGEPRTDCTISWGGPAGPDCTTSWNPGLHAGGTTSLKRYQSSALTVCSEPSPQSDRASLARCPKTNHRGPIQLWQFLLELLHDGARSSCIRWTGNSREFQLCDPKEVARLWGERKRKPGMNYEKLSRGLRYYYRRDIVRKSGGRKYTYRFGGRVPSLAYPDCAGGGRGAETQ
# In short: as §1
# ELF3 = biological target: T5, ELF3 (Homo sapiens, UniProt P78545 1-371); settings: protein: recombinant; tags: N-terminal GST; dsDNA, one strand shown
# T5 sequence: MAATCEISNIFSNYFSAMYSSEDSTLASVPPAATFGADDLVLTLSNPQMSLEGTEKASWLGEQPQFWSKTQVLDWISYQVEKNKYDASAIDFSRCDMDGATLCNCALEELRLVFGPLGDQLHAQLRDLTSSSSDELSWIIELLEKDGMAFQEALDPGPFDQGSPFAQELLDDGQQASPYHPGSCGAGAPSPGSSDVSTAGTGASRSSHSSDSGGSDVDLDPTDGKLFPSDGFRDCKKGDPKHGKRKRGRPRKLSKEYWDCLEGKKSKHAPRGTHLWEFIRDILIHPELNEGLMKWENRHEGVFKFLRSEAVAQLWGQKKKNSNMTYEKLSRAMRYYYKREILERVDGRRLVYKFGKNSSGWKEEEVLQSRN
# In short: as §1
# CRX = CRX (Homo sapiens, UniProt O43186 1-299); settings: protein: recombinant; tags: N-terminal GST; dsDNA, one strand shown
# CRX, sequence (O43186 whole entry): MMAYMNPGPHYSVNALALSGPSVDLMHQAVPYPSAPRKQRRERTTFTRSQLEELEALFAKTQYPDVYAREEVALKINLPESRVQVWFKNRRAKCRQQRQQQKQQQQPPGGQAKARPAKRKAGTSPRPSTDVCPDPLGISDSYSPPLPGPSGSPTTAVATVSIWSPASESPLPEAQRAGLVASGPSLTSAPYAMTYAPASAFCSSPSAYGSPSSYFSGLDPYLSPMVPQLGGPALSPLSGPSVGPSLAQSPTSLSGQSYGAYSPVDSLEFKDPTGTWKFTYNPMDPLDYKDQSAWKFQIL
# In short: as §1
# ETV1 = ETV1 (Homo sapiens, UniProt P50549 1-477); settings: protein: recombinant; tags: N-terminal GST; dsDNA, one strand shown
# ETV1, sequence (P50549 whole entry): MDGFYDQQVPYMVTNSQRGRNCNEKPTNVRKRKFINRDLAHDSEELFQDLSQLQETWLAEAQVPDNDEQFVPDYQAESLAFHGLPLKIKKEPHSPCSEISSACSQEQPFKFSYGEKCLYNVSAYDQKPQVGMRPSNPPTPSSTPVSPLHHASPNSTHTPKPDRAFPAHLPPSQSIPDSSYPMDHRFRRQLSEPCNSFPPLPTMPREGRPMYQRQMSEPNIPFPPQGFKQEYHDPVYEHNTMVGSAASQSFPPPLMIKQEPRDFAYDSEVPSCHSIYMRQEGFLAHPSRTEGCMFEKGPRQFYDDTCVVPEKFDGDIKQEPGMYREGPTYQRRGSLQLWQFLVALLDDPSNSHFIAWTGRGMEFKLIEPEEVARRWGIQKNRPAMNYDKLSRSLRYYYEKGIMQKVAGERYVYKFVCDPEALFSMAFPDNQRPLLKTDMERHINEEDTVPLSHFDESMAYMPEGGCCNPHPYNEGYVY
# In short: as §1
# ERF = biological target: T6, ERF (Homo sapiens, UniProt P50548 1-548); settings: protein: recombinant; tags: N-terminal GST; dsDNA, one strand shown
# T6 sequence: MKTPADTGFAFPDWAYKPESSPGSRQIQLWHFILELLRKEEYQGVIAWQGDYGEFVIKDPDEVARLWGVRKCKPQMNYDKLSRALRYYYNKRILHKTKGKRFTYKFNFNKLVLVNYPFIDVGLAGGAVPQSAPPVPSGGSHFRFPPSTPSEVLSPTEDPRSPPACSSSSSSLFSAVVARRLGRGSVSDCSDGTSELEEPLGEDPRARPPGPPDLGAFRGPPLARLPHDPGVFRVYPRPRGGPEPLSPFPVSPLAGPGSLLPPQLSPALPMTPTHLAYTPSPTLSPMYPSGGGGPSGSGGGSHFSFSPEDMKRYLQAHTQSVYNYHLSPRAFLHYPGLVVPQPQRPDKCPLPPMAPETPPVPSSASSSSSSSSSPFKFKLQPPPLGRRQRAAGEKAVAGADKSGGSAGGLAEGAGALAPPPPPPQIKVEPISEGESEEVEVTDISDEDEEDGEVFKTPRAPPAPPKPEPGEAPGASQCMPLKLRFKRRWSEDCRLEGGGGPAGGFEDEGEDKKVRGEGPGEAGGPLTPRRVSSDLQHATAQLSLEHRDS
# In short: as §1
# ETV3L = biological target: T7, ETV3L (Homo sapiens, UniProt Q6ZN32 1-361); settings: protein: recombinant; tags: N-terminal GST; dsDNA, one strand shown
# T7 sequence: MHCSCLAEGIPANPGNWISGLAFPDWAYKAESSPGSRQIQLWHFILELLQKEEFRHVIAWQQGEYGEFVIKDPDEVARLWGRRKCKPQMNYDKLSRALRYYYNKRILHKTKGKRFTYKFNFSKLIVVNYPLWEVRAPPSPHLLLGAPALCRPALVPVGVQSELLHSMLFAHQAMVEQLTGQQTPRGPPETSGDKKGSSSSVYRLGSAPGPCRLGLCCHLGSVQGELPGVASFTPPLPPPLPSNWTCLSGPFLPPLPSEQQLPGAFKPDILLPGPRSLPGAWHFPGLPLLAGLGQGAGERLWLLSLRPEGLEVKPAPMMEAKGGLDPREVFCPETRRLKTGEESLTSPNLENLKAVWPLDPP
# In short: as §1
# ETS2 = biological target: T8, ETS2 (Homo sapiens, UniProt P15036 1-469); settings: protein: recombinant; tags: N-terminal GST; dsDNA, one strand shown
# T8 sequence: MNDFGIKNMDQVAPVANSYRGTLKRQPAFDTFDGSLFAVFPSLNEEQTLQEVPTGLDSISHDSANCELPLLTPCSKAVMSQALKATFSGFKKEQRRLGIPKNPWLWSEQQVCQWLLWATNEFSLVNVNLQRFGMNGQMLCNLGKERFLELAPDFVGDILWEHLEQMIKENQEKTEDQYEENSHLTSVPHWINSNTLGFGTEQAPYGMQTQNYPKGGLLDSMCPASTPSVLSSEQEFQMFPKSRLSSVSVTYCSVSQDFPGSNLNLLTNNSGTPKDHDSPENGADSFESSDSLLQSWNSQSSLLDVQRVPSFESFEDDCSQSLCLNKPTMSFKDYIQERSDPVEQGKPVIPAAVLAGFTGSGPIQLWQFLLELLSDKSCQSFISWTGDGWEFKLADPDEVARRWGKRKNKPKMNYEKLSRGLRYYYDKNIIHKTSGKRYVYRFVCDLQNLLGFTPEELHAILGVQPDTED
# In short: as §1
# SPDEF = biological target: T9, SPDEF (Homo sapiens, UniProt O95238 1-335); settings: protein: recombinant; tags: N-terminal GST; dsDNA, one strand shown
# T9 sequence: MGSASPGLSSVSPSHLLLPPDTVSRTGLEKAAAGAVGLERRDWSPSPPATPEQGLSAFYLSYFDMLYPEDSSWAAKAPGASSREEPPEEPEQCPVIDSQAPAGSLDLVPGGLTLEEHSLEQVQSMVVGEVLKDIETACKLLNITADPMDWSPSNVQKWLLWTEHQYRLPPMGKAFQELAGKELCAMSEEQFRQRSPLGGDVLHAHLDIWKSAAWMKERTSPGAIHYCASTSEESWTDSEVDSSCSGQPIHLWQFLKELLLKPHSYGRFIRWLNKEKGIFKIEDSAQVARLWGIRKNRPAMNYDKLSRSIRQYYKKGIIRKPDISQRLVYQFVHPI
# In short: as §1
# ETV7 = biological target: T10, ETV7 (Homo sapiens, UniProt Q9Y603 1-341); settings: protein: recombinant; tags: N-terminal GST; dsDNA, one strand shown
# T10 sequence: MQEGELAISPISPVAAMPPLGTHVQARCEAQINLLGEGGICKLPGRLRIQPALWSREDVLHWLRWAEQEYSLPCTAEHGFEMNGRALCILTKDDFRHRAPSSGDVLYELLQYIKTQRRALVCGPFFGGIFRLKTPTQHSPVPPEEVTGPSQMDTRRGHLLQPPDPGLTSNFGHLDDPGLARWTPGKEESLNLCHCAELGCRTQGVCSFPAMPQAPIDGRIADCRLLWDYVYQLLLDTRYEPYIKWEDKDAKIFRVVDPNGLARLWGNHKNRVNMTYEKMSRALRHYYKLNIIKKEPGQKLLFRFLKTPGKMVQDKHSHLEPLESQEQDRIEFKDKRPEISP
# In short: as §1
# ELF5 = biological target: T11, ELF5 (Homo sapiens, UniProt Q9UKW6-2 1-255); settings: protein: recombinant; tags: N-terminal GST; dsDNA, one strand shown
# T11 sequence: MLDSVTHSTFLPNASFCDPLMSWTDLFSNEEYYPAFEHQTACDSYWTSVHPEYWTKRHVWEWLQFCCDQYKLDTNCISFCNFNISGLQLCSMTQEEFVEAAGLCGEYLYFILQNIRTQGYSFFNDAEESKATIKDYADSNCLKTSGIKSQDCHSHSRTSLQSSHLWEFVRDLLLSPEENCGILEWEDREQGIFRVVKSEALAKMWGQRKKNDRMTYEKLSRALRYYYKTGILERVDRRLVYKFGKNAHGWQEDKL
# In short: as §1
# ETV3 = biological target: T12, ETV3 (Homo sapiens, UniProt P41162-2 1-143); settings: protein: recombinant; tags: N-terminal GST; dsDNA, one strand shown
# T12 sequence: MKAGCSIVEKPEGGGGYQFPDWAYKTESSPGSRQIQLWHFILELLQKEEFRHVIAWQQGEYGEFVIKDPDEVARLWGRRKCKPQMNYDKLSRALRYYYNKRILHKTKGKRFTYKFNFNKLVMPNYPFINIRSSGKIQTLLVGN
# In short: as §1
# ETV6 = ETV6 (Homo sapiens, UniProt P41212 1-452); settings: protein: recombinant; tags: N-terminal GST; dsDNA, one strand shown
# ETV6, sequence (P41212 whole entry): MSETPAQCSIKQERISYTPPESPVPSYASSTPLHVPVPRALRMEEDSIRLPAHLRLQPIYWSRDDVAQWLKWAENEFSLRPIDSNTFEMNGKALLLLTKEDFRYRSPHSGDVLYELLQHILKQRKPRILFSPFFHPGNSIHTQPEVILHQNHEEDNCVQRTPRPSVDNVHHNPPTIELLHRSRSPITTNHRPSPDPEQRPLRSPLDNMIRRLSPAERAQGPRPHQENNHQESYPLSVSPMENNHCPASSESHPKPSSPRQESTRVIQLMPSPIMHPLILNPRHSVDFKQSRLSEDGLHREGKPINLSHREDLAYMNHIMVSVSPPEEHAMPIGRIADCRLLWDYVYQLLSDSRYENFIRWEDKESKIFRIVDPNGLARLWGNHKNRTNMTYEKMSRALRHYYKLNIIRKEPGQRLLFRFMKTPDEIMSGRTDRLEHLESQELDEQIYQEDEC
# In short: as §1
sequence,measurement,setting,value
TTGACA,binding signal,FEV,"1.34 fold enrichment (6-mer frequency, TF over GST control)"
same,binding signal,ETV5,"1.28 fold enrichment (6-mer frequency, TF over GST control)"
same,binding signal,HSF1,"1.19 fold enrichment (6-mer frequency, TF over GST control)"
same,binding signal,SPIC,"1.21 fold enrichment (6-mer frequency, TF over GST control)"
same,binding signal,ELF4,"1.3 fold enrichment (6-mer frequency, TF over GST control)"
same,binding signal,ELK4,"1.47 fold enrichment (6-mer frequency, TF over GST control)"
same,binding signal,ETV2,"1.36 fold enrichment (6-mer frequency, TF over GST control)"
same,binding signal,ELF3,"1.51 fold enrichment (6-mer frequency, TF over GST control)"
same,binding signal,CRX,"1.22 fold enrichment (6-mer frequency, TF over GST control)"
same,binding signal,ETV1,"1.33 fold enrichment (6-mer frequency, TF over GST control)"
same,binding signal,ERF,"1.46 fold enrichment (6-mer frequency, TF over GST control)"
same,binding signal,ETV3L,"1.37 fold enrichment (6-mer frequency, TF over GST control)"
same,binding signal,ETS2,"1.4 fold enrichment (6-mer frequency, TF over GST control)"
same,binding signal,SPDEF,"1.3 fold enrichment (6-mer frequency, TF over GST control)"
same,binding signal,ETV7,"1.44 fold enrichment (6-mer frequency, TF over GST control)"
same,binding signal,ELF5,"1.29 fold enrichment (6-mer frequency, TF over GST control)"
same,binding signal,ETV3,"1.26 fold enrichment (6-mer frequency, TF over GST control)"
same,binding signal,ETV6,"1.32 fold enrichment (6-mer frequency, TF over GST control)"
